# IL-1B inflam inh: qHTS for Inhibitors of Inflammasome Signaling: IL-1-beta AlphaLISA Primary Screen. 360,000 tested, 4.7% active. activity change, % at 57.5 µM. THP-1 LPS/ATP IL-1B secretion, AlphaLISA, 16 h; stronger effect = lower value; in the data active = activity change below about -50%; inconclusive = mostly about -30% to -49%
#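 THP-1 cells pretreated 1 hr with compounds (up to 57.5 uM final), then stimulated with LPS (250 ng/mL final) plus ATP (1.25 mM final); secreted IL-1B measured by AlphaLISA after 16 hr, decreased signal indicating inhibition.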
# TDP1 cell CPT: qHTS for Inhibitors of human tyrosyl-DNA phosphodiesterase 1 (TDP1): qHTS in cells in presence of CPT. Potency, µM (top dose mostly 46.2 µM), without a hit: at the top dose activity change, negative = growth inhibition, most hits filed as inhibitors. 420,000 tested, 12% active. chicken DT40 Tdp1-/-;hTDP1 cells + 20 nM CPT, ATP luminescence, 48 h; also: potency is read from the fitted curve at half-maximal effect; nearly all actives have a fitted effect of over 55% in size
#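 Chicken DT40 Tdp1-/- cells stably complemented with human TDP1 were seeded at 400 cells/well in medium containing 20 nM camptothecin, exposed to pin-transferred compounds, and grown at 37 °C for at least 48 hr. Viability was read as ATP luminescence.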
# TDP1 block: qHTS Assay for Inhibitors of Tyrosyl-DNA Phosphodiesterase (TDP1). Tyrosyl-DNA phosphodiesterase 1 (Homo sapiens), Q9NUW8. recombinant TDP1, AlphaScreen DNA substrate cleavage. Potency, µM (doses to about 130 µM), inactives show top-dose activity change, negative = inhibition, actives largely listed as inhibitors. 350,000 tested, 0.28% active. AID 485290, 2010; also: potency is read from the fitted curve at half-maximal effect; nearly all actives have a fitted effect of over 40% in size
# Target sequence (Q9NUW8 whole entry, looked up): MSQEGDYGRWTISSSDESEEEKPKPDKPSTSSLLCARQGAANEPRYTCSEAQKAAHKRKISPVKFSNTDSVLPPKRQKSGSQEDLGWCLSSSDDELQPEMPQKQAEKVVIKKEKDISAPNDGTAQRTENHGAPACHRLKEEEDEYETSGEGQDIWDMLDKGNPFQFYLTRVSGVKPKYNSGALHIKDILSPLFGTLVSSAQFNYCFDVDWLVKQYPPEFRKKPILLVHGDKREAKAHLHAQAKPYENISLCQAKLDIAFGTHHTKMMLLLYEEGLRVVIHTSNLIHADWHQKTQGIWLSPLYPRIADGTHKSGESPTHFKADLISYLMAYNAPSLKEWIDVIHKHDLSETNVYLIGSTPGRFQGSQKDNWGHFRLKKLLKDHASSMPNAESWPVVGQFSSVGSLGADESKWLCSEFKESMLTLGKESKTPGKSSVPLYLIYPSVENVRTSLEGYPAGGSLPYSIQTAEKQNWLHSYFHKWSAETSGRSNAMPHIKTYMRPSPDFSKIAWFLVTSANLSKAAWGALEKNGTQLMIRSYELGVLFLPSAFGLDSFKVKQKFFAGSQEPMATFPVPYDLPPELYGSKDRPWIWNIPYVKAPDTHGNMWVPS
#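 Recombinant E. coli-expressed Tdp1 (1 nM) preincubated with compound 15 min at RT, then 5'-biotin/3'-phosphotyrosine-FITC DNA substrate (15 nM) added for 5 min. AlphaScreen beads (10 ug/ml) added, 10 min RT; tyrosine-FITC cleavage read as signal loss.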
# ELG1 repair inh: qHTS screen for small molecules that inhibit ELG1-dependent DNA repair in human embryonic kidney (HEK293T) cells expressing luciferase-tagged ELG1 | HEK293T ELG1-luciferase reporter, luminescence, 16 h; DNA damage induced by 5-fluorouridine | Potency, µM (titrated, usually from 46.1 µM), for the others: at the top dose activity change, negative = inhibition, actives largely listed as inhibitors | 330,000 tested, 2.3% active | AID 504467, 2011; also: potency is read from the fitted curve at half-maximal effect; nearly all actives have a fitted effect of over 55% in size
#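 5-Fluorouridine DNA damage + compound/DMSO, 2,000 cells/well, 16 h, 37 °C/5% CO2. ONE-Glo, 30 min RT, luminescence. Readout = decrease in reporter signal.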
# Giardia kill: Small Molecules that selectively kill Giardia lamblia: qHTS. Giardia lamblia trophozoite viability. activity change, % at 7.66 µM, hits read low. 340,000 tested, 0.15% active; in the data active = activity change below about -80%; inconclusive = between about -30% and that limit;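 also: parasites exposed to compound for two days anaerobically before the ATP read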
#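 Giardia lamblia trophozoites (100 cells/well) were incubated with compounds for 48 h at 37 deg C under anaerobic conditions. Viability was read as ATP content by one-step luminescence after 15-30 min at room temperature.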
# TDP1 cell noCPT: qHTS for Inhibitors of human tyrosyl-DNA phosphodiesterase 1 (TDP1): qHTS in cells in absence of CPT | AID 686978, 2013 | Potency, µM (doses to about 46.2 µM), for inactives: at the top dose activity change, negative = growth inhibition, actives largely listed as inhibitors | DT40 Tdp1-/- hTDP1 cells, no CPT, ATP luminescence, 48 h | 420,000 tested, 15% active; also: potency is read from the fitted curve at half-maximal effect; nearly all actives have a fitted effect of over 55% in size
#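 Chicken DT40 Tdp1-/- cells stably complemented with human TDP1 were seeded at 400 cells/well with DMSO in place of 20 nM camptothecin. After compound pinning, cells grew at least 48 hr at 37 °C; viability read by CellTiter-Glo luminescence.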
# An asterisk follows results filed as active; u = inconclusive; x = no result given; [ ] = dose if it differs, or a comment. A selection: hits, their analogues and other compounds. The true share with any hit is near 19%. Unless noted, calls follow the shape of the dose curve; as a rule, active = well fitted curve in the direction sought with a large enough effect; inconclusive = small, poorly fitted or top-dose-only effect, or another doubt; inactive = no such curve, though single readings can be large; an effect the other way counts as inactive or inconclusive. % is scaled to controls: 0 for no effect and ±100 for the full control effect.
SMILES,IL-1B inflam inh,TDP1 cell CPT,TDP1 block,ELG1 repair inh,Giardia kill,TDP1 cell noCPT
CC(=O)c1cccc(NC(=O)CSc2nnc(-c3ccncc3)o2)c1,12.7,4.1%,0.2%,7.0%,-5.7,-14.8%
COC(=O)N1CCC2(CCN(Cc3ccc(C#N)cc3)CC2)CC1,x,1.64µM*,x,x,x,u
O=C(CCc1cn(Cc2ccccc2Cl)c2ccccc12)NC1CCCCC1,x,u,-2.6%,x,x,16.4µM*
Cc1ccc(-n2ncc(C(=O)NC3CCCCC3)c2C2CCN(C(=O)OC(C)(C)C)CC2)cc1,x,u,2.1%,x,x,23.1µM*
COc1ccc2[nH]c(=O)c(CN(CC3CCCO3)C(=S)Nc3ccc(C)cc3)cc2c1 (stereo not given),-5.2,-28.5%,0.0%,6.2%,-8.0,16.4µM*
COc1ccc(C)cc1NS(=O)(=O)c1cc(Br)cc2c1N(C(C)=O)C(C)C2 (stereo not given),x,u,8.8%,x,x,18.4µM*
Cc1ccc(CN2C(=O)C3(c4ccccc42)N(c2cccc(F)c2)C(=O)CS3(=O)=O)cc1 (stereo not given),x,14.6µM*,3.2%,x,x,u
CN(C)CCNc1ncnc2c1sc1nc(-c3ccccc3)c3c(c12)CCCC3,-75.8*,u,x,u,-11.9,23.1µM*
CC(CCC(=O)O)C1CCC2C3CC[C@@H]4CCCC[C@@]4(C)C3CC[C@@]12C (stereo not given in full),x,9.6%,x,x,x,-7.1%
COc1ccc(CCNC(=O)CSc2cn(CCNC(=O)c3ccc(OC)c(OC)c3)c3ccccc23)cc1OC,x,u,1.9%,x,x,23.1µM*
O=C(CSc1n[nH]c(-c2ccccc2)n1)Nc1ncccn1,-6.7,11.1%,-3.1%,6.9%,-5.8,-10.4%
C=Cc1ccc(C(=O)N2CCc3c(cnc(C)c3CNC(=O)c3ccc4c(c3)OCO4)C2)cc1,x,-1.1%[9.04 µM],x,x,x,-19.3%
COc1ccc(OC)c(CCNC(=O)CCn2c(=O)c3cccn3c3cccnc32)c1,x,u,2.6%,x,x,16.4µM*
O=C(c1ccc(Cl)c([N+](=O)[O-])c1)N(Cc1ccccc1)C1CCS(=O)(=O)C1 (stereo not given),-12.7,-18.1%,0.6%,3.7%,-9.3,u
CCOC(=O)C1=C(C)N=c2s/c(=C\c3ccc(OCC(=O)O)cc3)c(=O)n2C1c1ccccc1 (stereo not given),-22.3,5.6%,x,-21.1%,-0.8,1.2%
CCCOC(=O)c1ccc(NC(=O)/C=C/c2cccs2)cc1,-11.1,u,5.3%,u,2.6,18.4µM*
COc1ccc(CNCc2ccc(F)cc2)c(OC)c1,-26.4,-2.0%,x,3.6%,0.4,u
O=C(Cc1ccc(F)cc1)NCc1nc2cccnc2n1Cc1ccc(F)cc1,x,u,5.5%,x,x,u
COc1ccc(C)cc1Nc1n[n+](-c2ccccc2)c(-c2cc(OC)c(OC)cc2Br)s1,-11.1,23.1µM*,x,-0.7%,-14.4,16.4µM*
Cc1ccnc(NS(=O)(=O)c2cnc(Cl)c(Br)c2)c1,-91.9*,-24.3%,2.6%,1.0%,-15.3,-17.1%
COc1ccc(NC(=O)C2c3ccccc3OCC(=O)N2CC(F)(F)F)cc1 (stereo not given),-5.8,-0.6%,x,x,x,-10.1%
COc1ccc2cc(C(=O)N/N=C/c3cc(OC)c(OC)c(OC)c3)[nH]c2c1,u,-21.6%,x,u,u,-9.0%
COc1ccc(/C=C/C(=O)Oc2ccc(C=O)cc2OC)cc1,-0.2,-18.8%,x,x,-5.7,-19.2%
O=C(CSc1n[nH]c(=O)n1C1CC1)NCc1ccccc1Cl,1.9,-6.4%,0.0%,12.1%,-23.0,14.7%
Cc1ccc(S(=O)(=O)c2nnn3c2nc(N2CCCC(C)C2)c2cc(Cl)ccc23)cc1C (stereo not given),x,-3.5%,2.9%,x,x,-12.4%
SMILES,IL-1B inflam inh,TDP1 cell CPT,TDP1 block,ELG1 repair inh,Giardia kill,TDP1 cell noCPT
CCC1(CC)Cc2ccccc2-c2nc(-c3ccccc3)oc(=O)c21,6.3,u,-2.3%,1.3%,-10.4,16.4µM*
COCc1[nH]nc2c1C(c1ccc(OC)c(OC)c1)C(C#N)=C(N)O2 (stereo not given),u,-0.5%,5.0%,u,-24.9,-15.5%
O=C(c1ccc2c(c1)N(Cc1ccccc1F)C(=O)c1ccccc1S2=O)N1CCCCC1 (stereo not given),x,-22.0%,3.5%,x,x,-10.6%
Cc1ccccc1OC[C@H](O)CO,x,x,8.3%[56.1 µM],x,x,x
CCOC(=O)C1(C(=O)OCC)NC(=O)CC1CC (stereo not given),0.4,9.0%,x,x,-13.5,0.3%
COC(=O)c1c(NC(=O)C2COc3ccccc3O2)sc2c1CCN(Cc1ccccc1)C2 (stereo not given),-2.9,16.4µM*,1.9%,u,3.3,20.6µM*
Cc1cc(C)n(-c2nc(NC(C)C)nc(NC(C)C)n2)n1,-5.0,1.03µM*,3.4%,2.91µM*,-10.2,1.46µM*
CN1C(=O)C2(Oc3ccccc3C3CC(c4ccccc4)=NN32)c2ccccc21 (stereo not given),-14.0,23.1µM*,3.1%,u,3.8,u
CC(C)C(=O)Nc1c(C(=O)N2CCN(c3ccccc3F)CC2)oc2ccccc12,x,10.3µM*,2.1%,x,x,11.6µM*
CCCc1c(-c2cccc(F)c2)ncn1Cc1ccccc1OC,19.0,9.2µM*,x,x,x,8.2µM*
O=S(=O)(Nc1cc(Cl)ccc1-n1cncn1)c1ccc(F)cc1,44.9,u,3.8%,-24.7%,-17.1,u
COc1ccc(C(C)=O)cc1CSC(=N)N,-8.6,u,-1.2%,2.7%,5.6,-25.7%
O=C(Cc1ccccc1)N1CCCC1c1ccccc1 (stereo not given),32.3,16.4µM*,6.9%,-5.6%,3.1,u
COc1ccccc1C1C=C(c2ccc(C(C)C)cc2)Nc2nnnn21 (stereo not given),x,u,3.8%,x,x,u
CCCCCCCn1c(=O)c(C(=O)OC)c(N)c2ccccc21,-58.8*,3.26µM*,x,u,2.7,3.26µM*

# Assay outcomes (PubChem BioAssay)
